# Results from PubChem BioAssay AID588382 (National Center for Advancing Translational Sciences (NCATS), 2011).
# Out of some 1,300 compounds screened, about 150 (12%) were called active. About 30% were inconclusive and are not listed. The sample as a whole holds a higher share of actives than the screen did. Values without a mark were called inactive. Calls follow the shape of the dose curve; as a rule, active = well fitted cell-killing curve with a large enough effect; inconclusive = small, poorly fitted or top-dose-only effect, or effect the other way; inactive = flat fitted curve, though single readings scatter.
# Assay: qHTS of small molecules that selectively kill Giardia lamblia: Hit Validation in HepG2 cytotox;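 also: compound exposure lasted overnight at 37 deg C; nearly all actives have a fitted effect of over 55% in size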;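 as to activity change, negative = cytotoxicity: viability measured as cellular ATP by ATPLite luminescence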
# Details: cell viability; Potency: HepG2 cytotoxicity; series mostly up to 38.3 µM; activity change, negative = cytotoxicity: at the top concentration
# Outline: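 Counterscreen cytotoxicity: ATPLite luminescence (15 min, room temperature) measured in HepG2 cells exposed overnight at 37 deg C to pin-transferred compound (23 nL) after overnight pre-incubation.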
# % is scaled to controls: 0 for no effect and ±100 for the full control effect; potency is read from the fitted curve at half-maximal effect.
Structure (SMILES),Potency,"activity change, negative = cytotoxicity"
Cc1c[n+]([O-])ccc1[N+](=O)[O-],–,1.35%
O=C(N/N=C\c1ccc([N+](=O)[O-])s1)c1cncc(Br)c1,7.36 µM (active),–
COc1ccc(C(CNC(=O)c2oc3cc(Br)ccc3c2C)N2CCCCC2)cc1 (stereo unspecified),–,-8.83%
Cc1ccc(OCC(=O)Nc2nc(C)c(Cl)cc2Cl)c([N+](=O)[O-])n1,–,18.2%
Cc1cc(C)cc(N=c2c([N+](=O)[O-])nn(-c3ccc4c(c3)OCCO4)n2O)c1,–,-0.929%
COc1ccc(-n2c(C)cc(C(=O)COc3ccc(C)nc3[N+](=O)[O-])c2C)cc1,–,0.437%
Cc1ccc(OCC(=O)Nc2cc(S(=O)(=O)N3CCOCC3)ccc2Cl)c([N+](=O)[O-])n1,–,2.02%
CC(=O)N1CCN(c2ccc(S(C)(=O)=O)cc2[N+](=O)[O-])CC1,–,14.8%
Cc1cc(C(=O)N/N=C/c2ccc(O)c([N+](=O)[O-])c2)n[nH]1,–,4.19%
NC(=O)c1ccc(NC(=O)COc2ccc([N+](=O)[O-])cc2Cl)cc1,–,15.1%
COc1ccc(-c2nn(-c3ccccc3)cc2C(=O)N/N=C/c2ccc([N+](=O)[O-])o2)cc1,–,16.4%
COc1cc(SC)ccc1C(=O)Nc1nc2ccccc2[nH]1,2.07 µM (active),–
O=C(/C=C/c1cccc([N+](=O)[O-])c1)c1ccco1,–,17.7%
CCOC(=O)c1c(C)[nH]c(C)c1S(=O)(=O)N1CCN(c2ccc([N+](=O)[O-])cc2)CC1,–,10.8%
O=C(CC12CC3CC(CC(C3)C1)C2)N/N=C/c1ccc([N+](=O)[O-])o1,16.5 µM (active),–
COC(=O)Nc1nc2ccc(C(=O)c3cccs3)cc2[nH]1,–,20.5%
Cc1ccc(CC(=O)Nc2ncc([N+](=O)[O-])s2)cc1,–,3.03%
O=C(Nc1cccc(Cl)c1N1CCOCC1)c1ccc([N+](=O)[O-])o1,–,2.72%
CCCC(=O)N1CCN(c2ccc(NC(=O)c3ccc([N+](=O)[O-])o3)cc2)CC1,3.29 µM (active),–
COc1cc(Nc2ccc(C)cc2)c([N+](=O)[O-])nc1[N+](=O)[O-],–,14.5%
O=C(Nc1ccc(N2CCN(C(=O)c3ccccc3)CC2)cc1)c1ccc([N+](=O)[O-])o1,4.65 µM (active),–

Structure (SMILES),Potency,"activity change, negative = cytotoxicity"
O=[N+]([O-])c1ccc(CN2CCN(c3ccccc3Cl)CC2)o1,–,9.64%
CCC(=O)N1CCN(c2ccc(Cl)cc2NC(=O)c2ccc([N+](=O)[O-])o2)CC1,–,13%
Cc1ccc(C(=O)c2c3ccc([N+](=O)[O-])cc3[n+]([O-])n2CCCC(N)=O)cc1,–,-12.8%
COc1cc(/C=C/c2ccc3cccc(OC)c3n2)c(O)c([N+](=O)[O-])c1,–,-0.206%
Cc1[nH]n(S(=O)(=O)c2ccccc2)c(=O)c1N=Nc1cccc(Cl)c1,–,1.32%
COc1cc2nc(N3CCN(c4cc(C)ccc4C)CC3)nc(N)c2cc1OC,9.27 µM (active),–
COc1ccc(-n2nc([N+](=O)[O-])c(=NCCc3cccc(C)c3)n2O)cc1,–,5.18%
O=[N+]([O-])c1ccc(CSc2nnc(-c3cnccn3)o2)cc1,–,-9%
COc1ccc(-c2cc(=O)c3ccccc3o2)cc1,–,-16%
COc1ccc(C(=O)Nc2ccc3[nH]ccc3c2)cc1,2.33 µM (active),–
O=C(Nc1ccc(N2CCN(C(=O)c3ccc(Cl)cc3)CC2)cc1)c1ccc([N+](=O)[O-])o1,3.29 µM (active),–
O=[N+]([O-])c1ccc(N=NN(CCO)CCO)cc1,–,1.05%
O=[N+]([O-])c1ccc(/C=N/Nc2nc(-c3ccccc3)c3cc(Br)ccc3n2)o1,–,11%
Cc1cccc(N=Nc2c(C)c(C#N)c(O)[nH]c2=O)c1,–,0.706%
O=C(COc1cccnc1[N+](=O)[O-])Nc1ccc2c(c1)CCC2,–,27.1%
CN(Cc1ccccc1)C(=O)c1ccc([N+](=O)[O-])o1,–,8.4%
Cc1ccc(S(=O)(=O)N2[C@@H](c3ccccc3F)C(C(=O)O)=CC[C@H]2c2cccc(C)c2)cc1,–,14.1%
CCC(=O)Nc1nc(-c2cc([N+](=O)[O-])cs2)cs1,–,22.8%
O=C(NN1C(=O)c2ccccc2NC1c1ccc([N+](=O)[O-])o1)c1ccccc1 (stereo unspecified),–,-1.31%
COc1ccc(C(=O)COC(=O)c2ccccc2NS(=O)(=O)c2ccc(O)c([N+](=O)[O-])c2)cc1,–,9.65%
CN(C(=O)CSc1nc2ccccc2c(=O)n1-c1ccc(F)cc1)C1CCS(=O)(=O)C1 (stereo unspecified),–,0.691%

Structure (SMILES),Potency,"activity change, negative = cytotoxicity"
O=[N+]([O-])c1nn(-c2ccc3c(c2)OCCO3)n(O)c1=NCCCO,–,6.86%
Oc1cccc(-c2nnc(-c3cccc(O)c3)nn2)c1,3.69 µM (active),–
Cc1ncc([N+](=O)[O-])n1CCOC(=O)c1cc(Cl)cc(Cl)c1N,–,19.6%
Cc1ncc([N+](=O)[O-])n1CCOC(=O)NC(NCc1ccccc1)C(Cl)(Cl)Cl (stereo unspecified),–,6.73%
COc1cc2sc(-c3ccccc3OC)c(-c3ccc(O)cc3)c2cc1OC,–,-0.122%
CCOC(=O)N1CCN(C(=O)c2ccc(Cl)c(NC(=O)c3cccs3)c2)CC1,–,17.8%
CC1CCc2c(sc(NC(=O)Cn3cnc([N+](=O)[O-])n3)c2C(N)=O)C1 (stereo unspecified),–,-5.73%
CS(=O)(=O)N1CCN(c2ccc([N+](=O)[O-])c3cccnc23)CC1,–,12.2%
Cc1ccc(NC(=O)CN2C(=O)S/C(=C/c3ccc(O)c([N+](=O)[O-])c3)C2=O)cc1C,–,-3.32%
COc1cc(N=Nc2c(C)n(C)n(-c3ccccc3)c2=O)ccc1N,–,0.604%
COc1cccc(CN=c2c([N+](=O)[O-])nn(-c3ccccc3C)n2O)c1,–,8.23%
O=C(Nc1ccc2c(c1)nc1n2CCSC1)c1ccco1,2.33 µM (active),–
CCCn1c(C)cc(C(=O)COc2ccc(C)nc2[N+](=O)[O-])c1C,–,5.25%
Cc1onc(-c2ccccc2)c1C(=O)N(Cc1ccccc1)C(C)C,–,0.585%
O=C1/C(=C/c2ccncc2)CCC/C1=C\c1ccncc1,4.14 µM (active),–
Cc1cnc([N+](=O)[O-])n1CCOC(=O)NC(=O)c1ccc(C(F)(F)F)cc1,–,16.2%
Clc1ccc2oc(-c3ccccc3)cc(=NCCCN3CCOCC3)c2c1,–,-1.78%
O=[N+]([O-])c1nn(-c2ccc3c(c2)OCCO3)n(O)c1=NC1CCCCC1,–,-2.04%
Cc1ccc(-c2[nH][nH]c(=O)c(=O)c2N=Nc2ccccc2)cc1,–,2.65%
